Records with an inconclusive call do not appear. Entries that show only a call come without a potency. Calls of active or inactive are those of the source. The call rests on the fitted dose curve; in most records, active means well fitted inhibition curve with a large enough effect in the signal ratio in the repeat runs (not every such curve was filed as active); inconclusive means weak or mixed curves, or effect the other way; inactive means no such curve, though single readings can be large or run the other way; the % refers to the signal ratio.
Biological target: Vitamin D3 receptor (Homo sapiens) (UniProt P11473)
Assay: qHTS assay to identify small molecule antagonists of the vitamin D receptor (VDR) signaling pathway (AID 743223)
Conditions: VDR-UAS-bla HEK293T, beta-lactamase FRET ratio, 16 h; series mostly up to 61 µM
Source text: U.S. Tox21 Program National Center for Advancing Translational Sciences [NCATS] NIH Chemical Genomics Center [NCGC] U.S. Environmental Protection Agency [EPA] National Institutes of Environmental Health Sciences [NIEHS] National Toxicology Program [NTP] U.S. Food and Drug Administration [FDA] Tox21 Assay Overview: The vitamin D receptor (VDR), a member of nuclear hormone receptor superfamily, plays a critical role in calcium homeostasis and bone metabolism. It is also involved in cell differentiation and growth, and thrombogenicity.
Tox21 Assay Protocol Summary: VDR-bla cells were dispensed at 2,000 cells/5 uL of assay medium per well into black wall/clear-bottom 1536-well plates using a Multidrop Combi (Thermo Fisher Scientific, Waltham, MA) dispenser. After the assay plates were incubated at a 37C and 5% CO2 for 4 h, 23 nL of compounds dissolved in DMSO, positive controls or DMSO only was transferred to the assay plate by a Pintool station (Kalypsys, San Diego, CA), followed by addition of 1 uL of 1alpha, 25-Dihydroxy Vitamin D3 (3 nM, final concentration in the wells) using a Bioraptr Flying Reagent Dispenser (FRD) workstation (Beckman Coulter, Indianapolis, IN). The plates were incubated at 37C and 5% CO2 for 16 h, and then 1 uL of LiveBLAzerTM B/G FRET substrate was added using a Bioraptr FRD. The plates were incubated at room temperature for 2 h and fluorescence intensity was measured by an Envision plate reader (PerkinElmer, Shelton, CT).
Potency means the concentration at half of the fitted maximal effect.

Sequence of Vitamin D3 receptor (Homo sapiens) (P11473 whole entry, looked up): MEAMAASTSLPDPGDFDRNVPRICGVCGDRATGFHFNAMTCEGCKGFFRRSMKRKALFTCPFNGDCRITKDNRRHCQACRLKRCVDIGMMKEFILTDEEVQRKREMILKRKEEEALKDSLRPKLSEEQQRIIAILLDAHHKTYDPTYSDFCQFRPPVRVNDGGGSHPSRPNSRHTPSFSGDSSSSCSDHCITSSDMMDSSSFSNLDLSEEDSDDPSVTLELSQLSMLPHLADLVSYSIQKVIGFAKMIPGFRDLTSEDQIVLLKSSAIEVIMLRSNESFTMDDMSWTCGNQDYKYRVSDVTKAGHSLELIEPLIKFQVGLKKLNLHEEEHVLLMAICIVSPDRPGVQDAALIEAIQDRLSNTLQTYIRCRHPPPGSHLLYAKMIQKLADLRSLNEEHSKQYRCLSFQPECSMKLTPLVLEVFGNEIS

| Structure (SMILES) | Potency |
| --- | --- |
| Cc1oc(-c2ccccc2)nc1CCC(=O)c1ccc(CC2SC(=O)NC2=O)cc1 (stereo not given) | inactive |
| Cn1cc(C(=O)[C@@H]2CCc3nc[nH]c3C2)c2ccccc21 | inactive |
| Clc1ccc2cc3ccccc3cc2c1 | inactive |
| Cc1cc(O)c(C(C)(C)C)cc1C(C)(C)C | 19.5 µM (active) |
| O=C1CCCCCN1SSN1CCCCCC1=O | inactive |
| Clc1ccc2nsnc2c1NC1=NCCN1 | inactive |
| O=C(O)c1ccc(Cl)c(Cl)c1 | inactive |
| CC(C)c1ccc2c(c1)CC[C@H]1[C@](C)(CN)CCC[C@]21C | 49 µM (active) |
| C=CC(=O)OCC(CO)(COCC(COC(=O)C=C)(COC(=O)C=C)COC(=O)C=C)COC(=O)C=C | 2.72 µM (active) |
| O=C(NOCC1CC1)c1ccc(F)c(F)c1Nc1ccc(I)cc1Cl | inactive |
| CCCCCCC[N+](CC)(CC)CCCCc1ccc(Cl)cc1 | inactive |
| C=C(C)C(=O)OCC[N+](C)(C)C | inactive |
| CCc1cc(Cc2cc(CC)cc(C(C)(C)C)c2O)c(O)c(C(C)(C)C)c1 | 17.4 µM (active) |
| C[C@]12CCC(=O)C=C1CC[C@@H]1[C@@H]2[C@@H](O)C[C@@]2(C)[C@H]1CC[C@]2(O)C(=O)COC(=O)CCC(=O)O | inactive |
| CCCCCCCC[P+](CCCCCCCC)(CCCCCCCC)CCCCCCCC | 19.4 µM (active) |
| O=S1(=O)CC(Cl)(Cl)C(Cl)(Cl)C1 | 1.74 µM (active) |
| O=c1cccccc1O | inactive |
| Oc1ccc(C2(c3ccc(O)cc3)CC3CC2C2CCCC32)cc1 (stereo not given) | 47 µM (active) |
| CCCC1O[C@@H]2C[C@H]3[C@@H]4CCC5=CC(=O)C=C[C@]5(C)[C@H]4[C@@H](O)C[C@]3(C)[C@]2(C(=O)CO)O1 (stereo not given in full) | inactive |
| Cc1onc(-c2ccccc2Cl)c1C(=O)N[C@@H]1C(=O)N2[C@@H]1SC(C)(C)[C@@H]2C(=O)O | inactive |

| Structure (SMILES) | Potency |
| --- | --- |
| COc1cccc(N)c1 | inactive |
| N#CC1(c2ccc(F)cc2)CCC(=O)CC1 | inactive |
| CSc1ccc(C(=O)c2[nH]c(=O)[nH]c2C)cc1 | inactive |
| O=C1CCCc2c1cc1ccc3cccc4ccc2c1c34 | inactive |
| Cc1ccc2oc(CN(Cc3ccccc3)C(=O)Nc3c(F)cc(F)cc3F)c(-c3ccc(Cl)cc3)c2c1 | inactive |
| CCC(N)(CO)CO | inactive |
| Cc1cc(N)c(S(=O)(=O)O)cc1Cl | inactive |
| C/C(=C(/OCCOc1ccc(Cl)cc1)c1ccc(Cl)cc1Cl)n1ccnc1 | inactive |
| CCCCCCCCCCCCCC[P+](CCCC)(CCCC)CCCC (tested in a mixture with another compound) | inactive |
| CCCCN1CCCC[C@H]1C(=O)Nc1c(C)cccc1C | inactive |
| CCCCCCCCCCCCc1ccc(O)cc1 | 13.8 µM (active) |
| CCCCCCCCCCn1cc[n+](CCCCCCCCCC)c1C | 19.5 µM (active) |
| O=[N+]([O-])c1ccccc1Nc1ccccc1 | inactive |
| CCC1OCC(COc2ccc(Oc3ccccc3)cc2)O1 (stereo not given) | inactive |
| CCCC(C)c1ccccc1O (stereo not given) | inactive |
| CN(C)c1ccc(C2(c3ccc(N(C)C)cc3)OC(=O)c3cc(N(C)C)ccc32)cc1 | inactive |
| CCOC(=O)O[C@H](C)OC(=O)c1ccc2c(c1)cc(C(=O)NC1CCN(C(C)C)CC1)n2Cc1cc(-c2ccc(Cl)s2)on1 | 16.2 µM (active) |
| N=C1N=C(N)c2ccccc21 | inactive |
| OCCCCCCCCCCCCBr | inactive |
| C[C@H]1[C@H]2CC[C@H]3[C@@H]4CC=C5C[C@@H](N(C)C)CC[C@]5(C)[C@H]4CC[C@]23CN1C | inactive |

Reference: PubChem BioAssay (Tox21)
